# Assay outcomes: PubChem BioAssay, National Center for Advancing Translational Sciences (NCATS)
# TbPYK inhibitor: blocks Trypanosoma brucei pyruvate kinase | TbPYK enzyme, Kinase-Glo Plus ATP luminescence, 45 min | AID 624173 | hit rate 0.12% among 410,000 | Potency, µM (highest dose often 76.8 µM), for the others: at the highest dose activity, negative = inhibition, actives largely listed as inhibitors; also: % is scaled to controls: 0 for no effect and ±100 for the full control effect; nearly all actives have a fitted effect of over 50% in size
#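 Activity of T. brucei pyruvate kinase was followed by Kinase-Glo Plus luminescence after the enzyme reacted 45 min at room temperature with 130 uM ADP (final) and substrate. Test compounds were added before ADP at multiple concentrations.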
# NS1 function inh: influenza NS1 inhibition; Potency, µM (series often up to 46.1 µM), for inactives: at the highest dose activity, positive = more growth; hit rate 0.4% among 270,000; calls by dose curve; also: actives are rising curves; nearly all actives have a fitted effect of over 50% in size
#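 Read-out: OD600 growth recovery of NS1-expressing budding yeast. Cells grown overnight at 30C in -URA glucose medium, washed, resuspended and diluted 1:100 in 2% galactose assay medium, pH 6.0. Same strain lacking NS1 served as positive control.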
# AMA1 RON2 block: disrupts binding of P. falciparum AMA1 to RON2. AlphaScreen AMA1-biotinylated RON2 peptide binding. Potency, µM (doses to about 58.2 µM), for inactives: at the top dose activity change, negative = inhibition, most hits filed as inhibitors. hit rate 0.2% among 360,000;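 also: 0% = vehicle wells and -100% = peptide control; nearly all actives have a fitted effect of over 45% in size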
#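 AMA1 (3D7) with his tag at 25 nM final met compounds first, then biotinylated RON2 peptide at 25 nM; detection used donor plus acceptor beads, 10 µg/mL apiece, read by AlphaScreen after 30 min at room temperature.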
# Giardia FBPA inh-1: inhibitors of Giardia lamblia fructose-1,6-bisphosphate aldolase. Potency, µM (doses to about 59.6 µM), without a hit: top-dose activity, negative = inhibition, usual class: inhibitors. hit rate 0.71% among 290,000. purified Giardia FBPA. A8B2U2. AID 2451; also: % is scaled to controls: 0 for no effect and ±100 for the full control effect; nearly all actives have a fitted effect of over 55% in size
# Target sequence (A8B2U2 whole entry, looked up): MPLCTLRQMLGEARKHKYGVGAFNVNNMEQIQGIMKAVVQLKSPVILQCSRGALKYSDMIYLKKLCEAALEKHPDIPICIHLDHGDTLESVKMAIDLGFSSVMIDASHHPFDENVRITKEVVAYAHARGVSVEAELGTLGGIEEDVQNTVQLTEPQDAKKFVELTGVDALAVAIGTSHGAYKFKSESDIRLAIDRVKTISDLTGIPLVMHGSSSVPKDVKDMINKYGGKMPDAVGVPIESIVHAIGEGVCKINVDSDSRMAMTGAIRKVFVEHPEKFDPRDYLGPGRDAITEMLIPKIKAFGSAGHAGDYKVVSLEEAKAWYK
#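 Giardia FBPA (40 nM reagent) was preincubated 10 min at RT with compound (up to 57.5 uM final), then substrate plus GAPDH/TPI/NAD/arsenate coupling system with diaphorase/resazurin was added; resorufin fluorescence (525/598 nm) was read after 20 min.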
# LmPK inhibitor: blocks Leishmania mexicana pyruvate kinase activity | Potency, µM (series often up to 57.5 µM), for inactives: at the top dose activity change, negative = inhibition, actives largely listed as inhibitors | hit rate 0.37% among 290,000 | purified LmPK, Kinase-Glo ATP luminescence, 1 h | Q27686; also: % is scaled to controls: 0 for no effect and ±100 for the full control effect
#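 0.1 nM LmPK, 0.5 mM PEP, 0.1 mM ADP; 50 mM imidazole pH 7.2, 7 mM MgCl2, 50 mM KCl; 1 h RT. Kinase-Glo luminescence readout, normalized to no-enzyme (full inhibition) and uninhibited wells.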
# Giardia growth: blocks growth of Giardia lamblia trophozoites | shares compounds with Giardia FBPA inh-1 | Giardia lamblia trophozoite growth inhibition | Potency, µM (highest dose often 57.5 µM), inactives show at the top dose activity change, negative = inhibition, hits mostly inhibitors | hit rate 5% among 1,500 | AID 2785;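 also: trophozoites exposed to compound for 48 h at 37 °C; % is scaled to controls: 0 for no effect and ±100 for the full control effect; nearly all actives have a fitted effect of over 70% in size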
# Mammal cell tox: toxic to mammalian cells in Giardia aldolase counter-screen; shares compounds with Giardia FBPA inh-1; mammalian cell viability counter-screen, qHTS; Potency, µM (highest dose often 57.5 µM), for inactives: top-dose viability change, negative = toxicity, usual class: inhibitors; hit rate 4% among 1,500; AID 2786;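 also: Chinese hamster ovary cells used as mammalian cytotoxicity surrogate; viability measured as cellular ATP by luminescence; compound exposure lasted 48 h before reading; % is scaled to controls: 0 for no effect and ±100 for the full control effect; nearly all actives have a fitted effect of over 60% in size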
# Giardia FBPA inh-2: confirmation of Giardia fructose-bisphosphate aldolase inhibitors; AID 2787; hit rate 5% among 1,500; purified Giardia aldolase enzyme activity, qHTS; Potency, µM (doses to about 57.5 µM), for inactives: at the highest dose activity change, negative = inhibition, actives largely listed as inhibitors; shares compounds with Giardia FBPA inh-1; also: % is scaled to controls: 0 for no effect and ±100 for the full control effect; nearly all actives have a fitted effect of over 45% in size
# Rabbit aldolase: blocks rabbit muscle aldolase in Giardia aldolase selectivity test. shares compounds with Giardia FBPA inh-1. Potency, µM (doses to about 57.5 µM), for the others: at the top dose activity, negative = inhibition, actives largely listed as inhibitors. hit rate 4% among 1,500. Rabbit muscle FBPA enzyme inhibition, selectivity counter-screen; also: % is scaled to controls: 0 for no effect and ±100 for the full control effect; nearly all actives have a fitted effect of over 60% in size
# GAPDH coupling: counter-screen for Giardia aldolase inhibitors: GAPDH coupling enzyme; shares compounds with Giardia FBPA inh-1; GAPDH coupling enzyme counterscreen, biochemical, qHTS; Potency, µM (doses to about 57.5 µM), without a hit: at the top dose activity change, negative = inhibition, hits mostly inhibitors; hit rate 6% among 1,500; also: % is scaled to controls: 0 for no effect and ±100 for the full control effect; nearly all actives have a fitted effect of over 55% in size
# An asterisk follows results filed as active; ? = inconclusive; · = no result given; [ ] = another dose, or the depositor's remark. The list is not random: actives were taken first. Their share in the collection is about 1.2%. Unless noted, calls follow the shape of the dose curve; as a rule, active = well fitted curve in the direction sought with a large enough effect; inconclusive = small, poorly fitted or top-dose-only effect, or another doubt; inactive = no such curve, though single readings can be large; an effect the other way counts as inactive or inconclusive. Potency is read from the fitted curve at half-maximal effect.
SMILES,TbPYK inhibitor,NS1 function inh,AMA1 RON2 block,Giardia FBPA inh-1,LmPK inhibitor,Giardia growth,Mammal cell tox,Giardia FBPA inh-2,Rabbit aldolase,GAPDH coupling
O=C(O)Cn1c(C(=O)Nc2nc(-c3ccccc3Cl)cs2)cc2ccccc21,0%,·,·,-11%,·,·,·,·,·,·
CCC1=Nc2cc(C(=O)NCc3ccccc3OC)ccc2Sc2ccc(Cl)cc21,-10%,·,·,·,·,·,·,·,·,·
C=CCSc1n[nH]c(-c2cccs2)n1,-16%,-11%,5%,13µM*,1%,-22%,6%,3%,-1%,3%
CN(C)CC(=O)Nc1cc(C(F)(F)F)ccc1Cl,5%,4%,8%,0%,-3%,·,·,·,·,·
COc1ccc(/C=C/C(=O)NC(=S)N2C[C@H]3C[C@H](C2)c2cccc(=O)n2C3)cc1OC,3%,5%,63%,7.9µM*,2%,?,1%,5%,0%,17%
N/C(=N\OC(=O)c1ccccc1Cl)c1ccncc1,-1%,4%,8%,-9%,1%,·,·,·,·,·
COc1ccccc1N1CCN(Cc2ccc(SC)cc2)CC1,1%,-3%,20µM*,16µM*,-9%,-17%,-8%,5%,0%,1%
CN(C)CCn1c(NCc2ccc3c(c2)OCO3)nc2ccccc21,-5%,2%,0%,28µM*,-1%,?,-14%,5%,6%,9%
COC(=O)CCC(=O)OC1(C)C(=O)C2=CN(Cc3ccc(OC)cc3)C(c3ccc(OC)cc3)=CC2=C(Br)C1=O (stereo unspecified),-4%,·,-5%,?,-8%[11.5 µM],·,·,·,·,·
O=[N+]([O-])c1ccc(N/N=C/c2ccc[nH]2)cc1,-4%,?,-17%,18µM*,-23%,0%[10.4 µM],1%,-26%,-18%,?
CC(=O)Oc1ccc(Oc2ccc(-c3noc(C)n3)cc2)cc1,7%,-16%,2%,-10%,-6%,·,·,·,·,·
OCC(CO)(CO)N=Cc1c(O)ccc2ccccc12,1%,-75%,43%,?,4%,·,·,·,·,·
O=C(O)CSc1nnc(CSc2nc3ccccc3s2)n1-c1ccccc1,-29%,4%,-7%,7%,-2%,·,·,·,·,·
CCN(CC)c1ccc(N=Cc2c(C)[nH]c3ccccc23)cc1,-6%,-7%,-13%[2.32 µM],?,2%,5%[38.3 µM],-22%,?,?,?
COc1cc(C(=O)NC(=S)N2C[C@H]3C[C@H](C2)c2cccc(=O)n2C3)cc(OC)c1OC,-7%,-1%,97%,11µM*,-3%,11%[10.4 µM],17%,3%,10%,9%
CCOc1ccc(CN(C)CC(=O)Nc2cccc(S(=O)(=O)N(C)c3ccccc3)c2)cc1,4%,·,-25%,20µM*,-17%,?,6%,4%,17%,-1%
COc1ccc(CN2CCN(Cc3ccccc3OC)CC2)cc1,6%,-2%,-29%,14µM*,-2%,-25%,-2%,6%,4%,15%
CCN(CC)c1ccc2c(C)c(Cl)c(=O)oc2c1,-3%,5%,191%,18µM*,-12%,-3%,-1%,-1%,9%,-2%
